High-throughput results as filed in PubChem BioAssay.
MBD2 DNA inh: blocks human MBD2 binding to methylated DNA; Q9UBB5; TR-FRET, MBD2 binding to methylated oligonucleotide; inhibition, % at 4.4 µM; 370,000 compounds, 0.31% hits; AID 686964; in the data active = inhibition above about 13%
PRMT1 inh: PRMT1 (human) inhibition, primary screen. Q99873. recombinant PRMT1, activity-based probe fluorescence polarization. inhibition, % at 2.79 µM. 370,000 compounds, 1.3% hits. AID 652257;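 active = inhibition above about 21% made by adding two undisclosed values, limit read from the data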
ABHD5-PLIN5 inh: ABHD5-PLIN5 protein interaction inhibition; Q00G26+Q8WTS1; Split G. princeps luciferase complementation, luminescence, 4 h; 360,000 compounds, 0.78% hits; inhibition, % at 4 µM;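 active = inhibition above the mean inhibition across every tested compound plus 3 SD, cut at about 22% in these data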;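 note: 0% = DMSO only wells and the 100% control is not disclosed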
LEDGF integ inh: blocks HIV-1 LEDGF/p75-dependent DNA integration | 370,000 compounds, 0.64% hits | TR-FRET IN-LEDGF/p75 DNA integration, Eu/Cy5 | inhibition, % at 3.7 µM | AID 743269;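 active = inhibition above the screen-wide mean plus 3 SD, cut at about 13% in these data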;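 note: signal is the Cy5 over europium emission ratio at 671 and 618 nm; 0% = plate median of compound wells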
UHRF1 binding: human UHRF1 methylated DNA binding inhibitors. Q96T88. UHRF1 binding to methylated oligo, TR-FRET. inhibition, % at 4.4 µM. 370,000 compounds, 0.75% hits. AID 687016; in the data active = inhibition above about 21%;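 note: UHRF1 SRA domain binding a hemimethylated CpG hairpin DNA probe; 0% = median of test compound wells and 100% = reference inhibitor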
rCAG binder: r(CAG) repeat RNA binding | TO-PRO-1 dye displacement fluorescence | inhibition, % at 3 µM | 370,000 compounds, 1.3% hits | AID 651821;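 active = inhibition above the plate cutoff, the mean of all test compounds on that plate plus 3 SD, cut at about 35% in these data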;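 note: 0% = DMSO alone and 100% = 100 µM mitoxantrone as full dye displacement; higher means more dye released from RNA so lower well fluorescence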
PRMT1 inh conf: confirmation of human PRMT1 inhibitors; shares compounds with PRMT1 inh; 3,300 compounds, 42% hits; inhibition, % at 2.79 µM; recombinant His-PRMT1, activity-based probe fluorescence polarization;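 active = mean inhibition across replicates above the hit cutoff derived for the earlier primary screen, cut at about 22% in these data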
* marks the source's active call; other numbers are inactive results; x = no result shown. In the library only some 4.1% were active in any assay of this set; here they are far more common.

SMILES	MBD2 DNA inh	PRMT1 inh	ABHD5-PLIN5 inh	LEDGF integ inh	UHRF1 binding	rCAG binder	PRMT1 inh conf
CCOC(=O)CC[C@H](NC(=O)[C@@H]1CC=C[C@@H]2CCN(Cc3ccc(Cl)cc3)C(=O)[C@@H]21)C(=O)OCC	5	3	x	3	3	x	x
CCOC(=O)c1ccc(/[N+]([O-])=C/c2ccccc2)cc1	-3	25*	-11	4	-4	-1	10
CCCc1nc2nc(C)c(NS(=O)(=O)c3ccc(F)cc3)c(=O)n2[nH]1	-1	0	-1	3	2	2	x
Cc1cccc(C2NC(=O)c3c(sc(C)c3C)N2)c1O (centres undefined)	-4	53*	-39	0	-3	6	2
O=S1(=O)c2ccc(N3CCC[C@H]3CO)cc2OCCCN1C1CC1	-3	-4	x	5	7	4	x
N#C/C(=C\c1ccc(F)c(Br)c1)C(=O)NC1CC1	-6	-3	2	1	-2	2	x
COCCCNc1nc2ccccc2nc1NS(=O)(=O)c1ccc(Cl)cc1	3	-3	-12	0	-1	3	x
CCN(CC)c1ccc(SS(=O)(=O)O)cc1	3	75*	-28	0	2	4	83*
O=C(N/C(=C/c1ccc(Cl)cc1)c1nc2ccccc2[nH]1)c1ccco1	1	-2	-1	-2	-4	1	x
C#CCN1CC(COc2ccccc2)Oc2cccc(Oc3ccc(OC)cc3)c2S1(=O)=O (centres undefined)	-6	1	x	-1	-1	12	x
Cc1nc2ccc(S(=O)(=O)Nc3cccc(-c4nc5cccnc5s4)c3)cc2s1	-6	2	-4	0	-1	23	x
O=C(CCNc1cccc(F)c1)c1cccc([N+](=O)[O-])c1	1	41*	-3	-9	5	3	27*
CCN(CC)C(=O)CSc1nnc(-c2ccc(C(C)(C)C)cc2)n1Cc1ccco1	-3	-2	x	-2	0	-2	x
COc1ccc(S[C@]2(C(=O)N(C)C)CC(=O)N(C(=O)c3ccccc3)[C@@H]2c2ccc(OC)cc2)cc1	1	84*	x	-4	0	6	72*
O=C(/C=C/c1ccco1)c1ccccc1O	-2	6	8	0	2	9	x
Cc1ccc(NS(=O)(=O)c2cc(NC(=O)c3ccc4c(c3)NC(=O)CS4)ccc2C)c(C)c1	-3	34*	-5	3	-1	9	23*
Cc1c(Nc2cc(Cl)c3nonc3c2[N+](=O)[O-])c(=O)n(-c2ccccc2)n1C	-23	59*	21	-2	-12	1	58*
O=C(CSc1nc(NS(=O)(=O)c2ccccc2)cc(=O)[nH]1)Nc1ccccc1Cl	1	29*	-14	1	-1	13	16
CCOC(=O)N1C(=O)C[C@](Sc2ccc(OC)cc2)(C(=O)N2CCCC2)[C@H]1c1ccc(OC)cc1	4	56*	x	1	9	2	40*
CCc1noc(C)c1C(=O)OC(C)C(=O)Nc1cc([N+](=O)[O-])ccc1OC (centres undefined)	-2	98*	2	4	0	-1	-2
C1CSC2(N1)C1CC3CC2CC(C1)C31NCCS1 (centres undefined)	7	63*	-30	-1	4	2	45*
COc1ccc2c(c1)CNC2CS(=O)(=O)NCc1ccc(F)cc1 (centres undefined)	-4	3	x	-2	-2	11	x
COC(=O)c1nn2c(C(F)(F)F)cc(-c3ccc(Br)o3)nc2c1Br	-6	30*	13	3	-3	27	2
COC(=O)C1CN(Cc2ccc(C)cc2)CCS(=O)(=O)N1Cc1cn(Cc2ccc(Cl)cc2)nn1 (centres undefined)	-5	-4	x	2	8	3	x
Cc1cccc(N2CCN(C(=O)c3ccc4ncsc4c3)CC2)c1C	2	38*	3	-1	6	-1	1
SMILES	MBD2 DNA inh	PRMT1 inh	ABHD5-PLIN5 inh	LEDGF integ inh	UHRF1 binding	rCAG binder	PRMT1 inh conf
COCCOC(=O)c1c(C)n(C)c2ccc(OC(=O)N3CCOCC3)cc12	-2	1	-2	-2	0	-5	x
Cn1ccnc1C(O)c1cc(C(C)(C)C)c(O)c(C(C)(C)C)c1 (centres undefined)	1	37*	19	2	-3	-4	13
CCOc1cccc(N2C(=O)CC(NCc3ccc(S(N)(=O)=O)cc3)C2=O)c1 (centres undefined)	0	46*	2	-3	2	3	-1
CC(=O)c1cccc(-n2c(CCC(=O)O)ccc2-c2ccccc2)c1	-6	16	-1	-3	-3	11	x
Nn1c(SCC(=O)Nc2ccc(C(=O)O)cc2)nnc1-c1ccco1	-1	-1	x	3	-2	1	x
Cc1cccc(N2C(=O)C(Cl)=C(N3CCOCC3)C2=O)c1	5	28*	3	-4	4	-1	1
Nc1cccc(S(=O)(=O)N2CCCN(S(=O)(=O)c3ccc4c(c3)OCCO4)CC2)c1	-6	0	x	5	0	x	x
O=C(NCCc1ccccc1)O[C@H]1CC[C@@]23CCCN2C(=O)CCC[C@H]3C1	0	-1	x	-3	1	x	x
Cc1c(Cc2ccc3c(c2)OCO3)sc(NC(=O)C2CC2)c1C(N)=O	4	30*	-4	-3	3	-3	8
C/C(CCc1oc2ccc(Cl)cc2c1-c1ccc(C)o1)=N\O	-3	33*	4	-2	5	11	1
O=C1C2C(CC3c4ccccc4CCN32)CN1c1ccccc1 (centres undefined)	-2	-5	x	1	-4	7	x
CN(Cc1ccccc1)C(=O)CN(c1ccccc1Cl)S(C)(=O)=O	1	0	0	4	1	-3	x
O=C(Nc1cccc(S(=O)(=O)NC2=NCCC2)c1)c1cn(-c2ccccc2)nc1-c1ccc(F)cc1	-2	-3	-9	-4	0	9	x
O=C(Nc1nccs1)C(Br)C(Br)c1ccccc1 (centres undefined)	-6	65*	15	5	0	2	59*
CCCC[C@H]1C2CC(OC(=O)NCc3ccc(Cl)cc3)C(C2)[C@H]2CCCCN21 (some centres undefined)	0	1	x	3	0	-2	x
Cc1ccc(CNC(=O)CSc2nccn(-c3ccc(C)c(F)c3)c2=O)cc1	3	37*	-24	-2	0	-2	19
C[C@H]1CN([C@@H](C)CO)C(=O)CCCn2nncc2CO[C@@H]1CN(C)CC1CC1	5	-4	x	0	-1	1	x
CC(=O)c1c(C)[nH]c(C(=O)Nc2ccc(C)c(S(=O)(=O)Nc3ccc(C)cc3C)c2)c1C	-1	7	-9	-7	0	13	x
CC1(C)Cc2c(c(N3CCOCC3)nc3sc(C(=O)Nc4ccccc4)c(N)c23)CO1	-3	27*	-3	-3	-4	14	23*
Nc1cc(S(=O)(=O)O)cc2ccc(S(=O)(=O)O)cc12	-5	35*	-6	6	5	4	10
